Experimental data from PubChem BioAssay (NCI).
About 83,000 compounds went through this panel and 20% of them were active in at least one assay; those are over-represented in the sample as a whole.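 Treatment: one concentration, 48 hours, 96-well format. Scoring: percent growth, with anything below 10 considered active.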 Calls of active or inactive are those of the source.

Columns and labels:
Assay in all cases: NCI-60 one-dose screen, 48 h (100 = growth as untreated, 0 = no growth, -100 = all killed)
Conditions in all cases: 10 µM unless noted
SR leukemia = test system: SR leukemia
RPMI-8226 leukemia = test system: RPMI-8226 leukemia
OVCAR-5 ovarian = test system: OVCAR-5 ovarian
OVCAR-4 ovarian = test system: OVCAR-4 ovarian
SK-OV-3 ovarian = test system: SK-OV-3 ovarian
IGROV1 ovarian = test system: IGROV1 ovarian
OVCAR-3 ovarian = test system: OVCAR-3 ovarian
HS 578T breast = test system: HS 578T breast
NCI/ADR-RES ovarian = test system: NCI/ADR-RES ovarian
T-47D breast = test system: T-47D breast
BT-549 breast = test system: BT-549 breast
MDA-MB-435 melanoma = test system: MDA-MB-435 melanoma
SW-620 colon = test system: SW-620 colon
MCF7 breast = test system: MCF7 breast
HCT-116 colon = test system: HCT-116 colon
HCC-2998 colon = test system: HCC-2998 colon
KM12 colon = test system: KM12 colon
OVCAR-8 ovarian = test system: OVCAR-8 ovarian

SMILES | growth (SR leukemia) | growth (RPMI-8226 leukemia) | growth (OVCAR-5 ovarian) | growth (OVCAR-4 ovarian) | growth (SK-OV-3 ovarian) | growth (IGROV1 ovarian) | growth (OVCAR-3 ovarian) | growth (HS 578T breast) | growth (NCI/ADR-RES ovarian) | growth (T-47D breast) | growth (BT-549 breast) | growth (MDA-MB-435 melanoma) | growth (SW-620 colon) | growth (MCF7 breast) | growth (HCT-116 colon) | growth (HCC-2998 colon) | growth (KM12 colon) | growth (OVCAR-8 ovarian)
Cc1ccc(Nc2nc(N)nc(Nc3ccc4ccccc4c3)n2)cc1 | 26.8% (inactive) | 48.2% (inactive) | 79.9% (inactive) | 74.7% (inactive) | 58.4% (inactive) | 51.4% (inactive) | 8.67% (active) | 47% (inactive) | 30.6% (inactive) | 36.2% (inactive) | 48.1% (inactive) | 16.6% (inactive) | 23.5% (inactive) | 29.6% (inactive) | 21.8% (inactive) | 77.5% (inactive) | 25.1% (inactive) | –
Cc1cc(OCc2ccc(C(F)(F)F)cc2)c2c(c1)C(=O)C=C(NCCN1CCCC1)C2=O | -11.6% (active) | 29.9% (inactive) | 87.9% (inactive) | 68% (inactive) | 103% (inactive) | 74.8% (inactive) | 83.9% (inactive) | 85% (inactive) | – | 42.8% (inactive) | – | -23.5% (active) | 74.7% (inactive) | 31% (inactive) | 19.6% (inactive) | 15.2% (inactive) | 79.1% (inactive) | 72.3% (inactive)
Cc1ccn2c(-c3csc(Nc4cccc(O)c4)n3)c(C)nc2c1 | -24.8% (active) | -4.74% (active) | 38.5% (inactive) | 36.7% (inactive) | -25.2% (active) | 14.1% (inactive) | -14% (active) | 19.2% (inactive) | – | 34% (inactive) | 25% (inactive) | -34.6% (active) | 33.4% (inactive) | 6.08% (active) | 27.6% (inactive) | – | 29.9% (inactive) | 40.1% (inactive)
CCN(CC)c1ccc(CNc2cc(C)nc3ccc(OC)cc23)cc1 | -22.2% (active) | -33.7% (active) | 96.3% (inactive) | 71.9% (inactive) | 84.7% (inactive) | – | 51.6% (inactive) | – | 33.9% (inactive) | 80% (inactive) | 79.6% (inactive) | -16.5% (active) | -74.6% (active) | 76.7% (inactive) | 54.8% (inactive) | -92.6% (active) | 28.4% (inactive) | 81.4% (inactive)
COc1ncc(-c2ccc3ncnc(Nc4cccc(Cl)c4)c3c2)cc1NS(C)(=O)=O | 50.6% (inactive) | 22.8% (inactive) | – | 70.7% (inactive) | -11.2% (active) | -45.5% (active) | 26.9% (inactive) | 16.2% (inactive) | 51% (inactive) | -6.68% (active) | 25.3% (inactive) | 41.9% (inactive) | 50.2% (inactive) | 7.7% (active) | 47% (inactive) | 56.8% (inactive) | 55.3% (inactive) | 45.5% (inactive)
CCCCN(CC)CCCCCCCCCCN1CCCc2cc(OC)ccc21 | -31.7% (active) | -18.4% (active) | 78.8% (inactive) | 101% (inactive) | 88.9% (inactive) | – | 13.6% (inactive) | – | 25.9% (inactive) | 93.6% (inactive) | 89.3% (inactive) | 14.5% (inactive) | 22.7% (inactive) | 99% (inactive) | 69.7% (inactive) | -26% (active) | -1.91% (active) | 87.5% (inactive)
COc1ccc(C2CC(=O)Nc3c2c(C)nn3-c2nc3ccccc3[nH]2)cc1 (stereo unspecified) | -36% (active) | 20.4% (inactive) | 112% (inactive) | 121% (inactive) | 122% (inactive) | 12.6% (inactive) | 18.3% (inactive) | 61.7% (inactive) | 96.3% (inactive) | 111% (inactive) | 113% (inactive) | 99.9% (inactive) | 48.2% (inactive) | 91.6% (inactive) | 108% (inactive) | 112% (inactive) | 30.4% (inactive) | –
Nc1cccc(-c2nc3sccn3c2-c2ccnc(NCCCNS(=O)(=O)c3ccc(C(F)(F)F)cc3)n2)c1 | 15.5% (inactive) | -29.7% (active) | 40.9% (inactive) | -1% (active) | 23.8% (inactive) | 4.78% (active) | 6.08% (active) | 12.3% (inactive) | 0.058% (active) | -16.9% (active) | 0.811% (active) | -14.8% (active) | 12.7% (inactive) | 2.11% (active) | 3.07% (active) | 18.1% (inactive) | 1.52% (active) | –
COc1ccc(Cl)cc1Nc1nc(C(F)(F)F)ccc1C(=O)N/N=C/c1cccnc1 | 25.1% (inactive) | 32.5% (inactive) | 57% (inactive) | 29.7% (inactive) | 53.9% (inactive) | 40.3% (inactive) | 29.3% (inactive) | 59.6% (inactive) | 41.8% (inactive) | – | 47.1% (inactive) | 58.4% (inactive) | 47.5% (inactive) | 33.3% (inactive) | 43.2% (inactive) | 53.6% (inactive) | 59.5% (inactive) | –
COc1nc2c(cc1S(=O)(=O)c1ccccc1)CCc1c-2cnn1Cc1ccccc1 | 26.2% (inactive) | 32.8% (inactive) | 93.6% (inactive) | 35.2% (inactive) | 58% (inactive) | 80.5% (inactive) | 64.5% (inactive) | 79.9% (inactive) | 48.2% (inactive) | – | 62.8% (inactive) | 58.9% (inactive) | 74.1% (inactive) | 15.4% (inactive) | 32.5% (inactive) | 60.5% (inactive) | 27.7% (inactive) | –
CN1CCN(Cc2ccc(NC(=O)c3cncc(C#Cc4cnc(N)c5cccnc45)c3)cc2C(F)(F)F)CC1 | 15.4% (inactive) | 18.5% (inactive) | 12.5% (inactive) | 36.8% (inactive) | -10.9% (active) | 7.64% (active) | 34.6% (inactive) | -2.09% (active) | 87% (inactive) | – | 38.9% (inactive) | 7.67% (active) | 1.78% (active) | 26.8% (inactive) | 3.52% (active) | 30.2% (inactive) | 8.81% (active) | –
CCN(CC)CC(O)CNc1c2ccc([N+](=O)[O-])cc2nc2cc(OC)c(OC)cc12 (stereo unspecified) | -7.08% (active) | -13.8% (active) | 10% (inactive) | -39.3% (active) | -42.5% (active) | -39.9% (active) | -37.7% (active) | -18.2% (active) | – | -27.9% (active) | -69.8% (active) | -88.4% (active) | 4.13% (active) | -22.9% (active) | -23.5% (active) | -68.2% (active) | -37.5% (active) | –
CC1CN(C(C)C)C(=S)N(c2ccccc2)C1=O (stereo unspecified) | 108% (inactive) | – | 90.7% (inactive) | 112% (inactive) | 106% (inactive) | 81.5% (inactive) | 99.4% (inactive) | 98% (inactive) | 92.7% (inactive) | 166% (inactive) | 101% (inactive) | 96.3% (inactive) | 108% (inactive) | 96.7% (inactive) | 89.4% (inactive) | 101% (inactive) | 109% (inactive) | 97.6% (inactive)
O=C1c2c[n+](Cc3ccccc3)ccc2-c2nc3ccccc3c3ccnc1c23 | -8.84% (active) | -25.2% (active) | -11% (active) | -38.7% (active) | -13% (active) | -46.1% (active) | -66.8% (active) | -18.8% (active) | 75.9% (inactive) | -48.4% (active) | -30.7% (active) | -81.8% (active) | -12.9% (active) | – | -31.5% (active) | -53% (active) | 2.73% (active) | –
CCc1ccccc1NC(=O)c1sc2nc3c(cc2c1N)C(=O)CCC3 | 9.38% (active) | – | 33.5% (inactive) | 60.9% (inactive) | 6.9% (active) | 33.3% (inactive) | -12.7% (active) | 22.6% (inactive) | 5.24% (active) | 23.2% (inactive) | 48% (inactive) | -56.6% (active) | 25.7% (inactive) | 8.92% (active) | 26.1% (inactive) | 24% (inactive) | 25.4% (inactive) | 24.3% (inactive)
CC#CC#Cc1cccc(=O)o1 | -9.17% (active) | 45.6% (inactive) | 101% (inactive) | 91.6% (inactive) | 104% (inactive) | 65.1% (inactive) | 7.67% (active) | 70.9% (inactive) | 90.1% (inactive) | – | 38.1% (inactive) | 15.2% (inactive) | 27.3% (inactive) | 29% (inactive) | 30.9% (inactive) | 95.8% (inactive) | 58.8% (inactive) | –
Cc1ccc(S(=O)(=O)N(CCc2ccc(Cl)cc2)S(=O)(=O)c2ccc(C)cc2)cc1 | 82.5% (inactive) | 76.9% (inactive) | 106% (inactive) | 86.5% (inactive) | 85.2% (inactive) | 89.1% (inactive) | 95% (inactive) | 103% (inactive) | 87.9% (inactive) | 82% (inactive) | 98.8% (inactive) | 95.4% (inactive) | 101% (inactive) | 87.9% (inactive) | 93.3% (inactive) | 88.1% (inactive) | 91.7% (inactive) | –
COc1cc(C2CC(=O)c3c(C)nn(-c4nc5ccccc5[nH]4)c3C2)cc(OC)c1OC (stereo unspecified) | 87.7% (inactive) | 92.1% (inactive) | 90.4% (inactive) | -35.4% (active) | 17.9% (inactive) | – | 67.2% (inactive) | 43.1% (inactive) | 64.9% (inactive) | 60% (inactive) | – | 99.8% (inactive) | 99.6% (inactive) | 76.4% (inactive) | 68.7% (inactive) | 82.4% (inactive) | 102% (inactive) | –
Fc1ccc(Cc2ccc(F)cc2)cc1 | 116% (inactive) | – | 102% (inactive) | 101% (inactive) | 107% (inactive) | 102% (inactive) | 112% (inactive) | 114% (inactive) | 101% (inactive) | 101% (inactive) | 128% (inactive) | 114% (inactive) | 99.1% (inactive) | 99% (inactive) | 102% (inactive) | 114% (inactive) | 108% (inactive) | 108% (inactive)
